What was measured:
Experiment in all cases: PBM binding z-score (relative to random genomic background probes); higher = stronger binding; sequences stand for … in GC…GCGATTGACAGCGTAGAATGAAGG
[1] = tested on: PPARg:RXRa DBDmut IVT, anti-RXR (DBD mutation: RXRa K156A/R161A, NR concentration 270 nM, RXRa partner concentration 90 nM)
Outline: (§1)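 Binding buffer was PBS pH 7.4 with 2% milk, 0.02% Triton X-100, 1 mM DTT, 0.2 mg/mL BSA and 0.4 mg/ml salmon testes DNA. In it, ligand-free nuclear receptor dimers were incubated 1 h on custom Agilent 4×180K protein-binding microarrays carrying double-stranded probes. Antibodies against each partner (one per run) detected binding, and z-scores were calculated against random background probes after regression normalization of scanned fluorescence.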

[2] = tested on: PPARg:RXRa IVT, anti-PPARg (NR concentration 270 nM, RXRa partner concentration 90 nM)
Outline: as §1

[3] = tested on: PPARg DBDmut:RXRa IVT, anti-PPARg (DBD mutation: PPARg1 K132A/R137A, NR concentration 270 nM, RXRa partner concentration 90 nM)
Outline: as §1

[4] = tested on: PPARg DBDmut IVT, anti-PPARg (DBD mutation: PPARg1 K132A/R137A, NR concentration 270 nM)
Outline: as §1

[5] = tested on: PPARg homodimer (NR concentration 180 nM)
Outline: as §1

[6] = tested on: PXR:RXRa (NR concentration 270 nM, RXRa partner concentration 90 nM)
Outline: as §1

[7] = tested on: PXR homodimer (NR concentration 270 nM)
Outline: as §1

[8] = tested on: RARa:RXR (NR concentration 270 nM, RXRa partner concentration 90 nM)
Outline: as §1

[9] = tested on: RARa homodimer (NR concentration 270 nM)
Outline: as §1

[10] = tested on: RARb:RXRa (NR concentration 270 nM, RXRa partner concentration 90 nM)
Outline: as §1

[11] = tested on: RARb homodimer (NR concentration 270 nM)
Outline: as §1

[12] = tested on: RARg:RXRa (NR concentration 270 nM, RXRa partner concentration 90 nM)
Outline: as §1

[13] = tested on: RARg homodimer (NR concentration 270 nM)
Outline: as §1

[14] = tested on: RXRa DBDmut IVT, anti-RXR (DBD mutation: RXRa K156A/R161A, NR concentration 90 nM)
Outline: as §1

[15] = tested on: RXRa homodimer (NR concentration 180 nM)
Outline: as §1

[16] = tested on: THRa:RXRa (NR concentration 90 nM, RXRa partner concentration 90 nM)
Outline: as §1

[17] = tested on: THRa homodimer (NR concentration 90 nM)
Outline: as §1

[18] = tested on: VDR:RXRa (NR concentration 270 nM, RXRa partner concentration 90 nM)
Outline: as §1

[19] = tested on: VDR homodimer (NR concentration 270 nM)
Outline: as §1

Sequence | PBM binding z-score [1] | PBM binding z-score [2] | PBM binding z-score [3] | PBM binding z-score [4] | PBM binding z-score [5] | PBM binding z-score [6] | PBM binding z-score [7] | PBM binding z-score [8] | PBM binding z-score [9] | PBM binding z-score [10] | PBM binding z-score [11] | PBM binding z-score [12] | PBM binding z-score [13] | PBM binding z-score [14] | PBM binding z-score [15] | PBM binding z-score [16] | PBM binding z-score [17] | PBM binding z-score [18] | PBM binding z-score [19]
CGTCCAAGGTCAAAGGCCAGTGAAGAGATGACGG | 3.42 | 4.02 | 0.425 | 0.106 | 3.37 | 4.39 | 0.655 | 5.25 | 0.426 | 5.29 | 4.03 | 6.17 | 6.72 | 3.33 | 6.48 | 3.82 | 1.82 | 4.14 | 3.32
TCTCCGAGGACACGAAAGGTCAGAGCTCGACATC | 1.67 | 1.97 | 0.778 | 0.343 | 2.54 | 4.22 | 0.558 | 4.27 | 0.52 | 4.47 | 4.77 | 4.91 | 5.54 | 1.34 | 4.12 | 4.36 | 2.74 | 3.72 | 1.31
ATCTCTAGGTAAGACTCAGTTCAGAGAAGAACGC | 1.92 | 1.16 | 1.58 | 0.9 | 1.02 | 0.856 | 1.56 | 0.299 | 0.962 | 0.134 | 0.397 | 0.254 | 0.549 | 0.3 | -0.0317 | 0.761 | 0.645 | 0.685 | 1.12
GTTCCAAGGTGAATAGGTCGTTGATGAGTAGGCG | 2.09 | 2.89 | -0.109 | 0.149 | 1.58 | 1.02 | 0.352 | 2.05 | 0.818 | 2.22 | 2.22 | 2.74 | 1.76 | 0.23 | 1.72 | 2.4 | 0.975 | 1.08 | 0.742
GCTGCTAGGTCAGCTTGGTCAGCTAACGGGTACG | 3.14 | 2.46 | -1.08 | -1.08 | 0.887 | 0.168 | -0.979 | 0.718 | -0.683 | 3.29 | 2.8 | 2.8 | 3.88 | 0.514 | 1.1 | 1.73 | 0.547 | 0.54 | -0.161
CCGACTCGGGCATAAGGTTACCATAAGCCAGCCC | 0.661 | -0.167 | -1.02 | -2 | 0.278 | 0.0235 | -0.204 | 0.884 | -0.315 | 1.36 | 1.44 | 1.47 | 0.909 | -0.288 | 0.905 | 2.09 | 0.96 |  | -0.223
ACAGACAGGTGATAAAGGTAACTCAGGCTATCAT | -0.135 | 0.46 | -0.885 | -0.537 | 0.207 | -0.0528 | 0.0239 | 0.267 | -0.124 | 0.423 | 0.459 | 0.384 | 0.498 | -0.109 | 0.225 | 1.15 | -0.0543 | 0.455 | -0.632
ATATGTAGCTTACATCCGGGTCATTCAGGCTATG | 0.48 | 1.48 | 1.08 | 0.976 | 0.783 | 2.42 | 1.38 | 2.54 | 0.0612 | 1.31 | 1.78 | 1.48 | 1.02 | 0.735 | 1.9 | 2.87 | 2.3 |  | 2.18
CGTGCAAGGTCAAGGTCAGTGAAAGAGACTCGAA | 3.53 | 4.59 | 1.6 | -0.363 | 4.25 | 4.99 | 1.2 | 5.11 | 2.15 | 5.53 | 5 | 6.85 | 7.64 | 3.8 | 6.7 | 4.26 | 3.18 | 4.83 | 3.35
AGAATGAGGTTATTAAGATCAGGGAATTGCGGTC | 3.22 | 2.5 | 1.04 | 0.418 | 1.11 | 1.48 | 0.762 | 1.56 | 0.273 | 1.46 | 1.05 | 1.17 | 0.93 | 1.91 | 1.89 | 2.18 | 0.599 | 2.62 | 0.931
TTAACAAGGTGAAGGTCGTTGATCCCTCTGTAGA | 2.79 | 3.4 | 0.419 | 0.266 | 0.4 | 1.35 | 0.014 | 1.82 | -0.625 | 2.03 | 1.5 | 1.38 | 1.26 | 0.219 | 1.88 | 2.4 | 0.923 |  | 0.715
ACAGACAGGTGAGTGAAGGGAACTCAGCTGGACG | 0.124 | 0.352 | -0.265 | -0.714 | -0.397 | -0.572 | -0.37 | -0.456 | -0.307 | 0.438 | -0.231 | 0.199 | 0.0505 | -0.777 | 0.39 | 0.0282 | -0.679 | -0.408 | -0.331
CGAACGAGGGCATGAGTTGATGGCAAATGCCGAT | 3.03 | 2.23 | -0.341 | -0.685 | -0.031 | 0.243 | -0.209 | 0.201 | -1.03 | 1.99 | 0.659 | 1.25 | 1.6 | 2.05 | 0.973 | 1.08 | -0.389 | 1.34 | 1.31
TCTTGTAGATCACAGGTTAAGAAAGCCGAAGCCT | 2.16 | 1.8 | 0.9 | 0.0684 | 0.447 | 0.186 | -0.359 | 0.737 | -0.789 | 0.464 | 0.0208 | 0.222 | 0.135 | 0.557 | 0.811 | 0.341 | -0.442 | 0.396 | -0.219
GTACCAAGGTGAATAGGTCGTTGTTGAGTAGGCG | 1.9 | 2.74 | 0.246 | -0.308 | 1.31 | 0.708 | -0.604 | 1.5 | 0.154 | 1.91 | 1.89 | 2.4 | 1.05 | 0.135 | 1.64 | 1.81 | 0.601 | 0.825 | 0.168
